Legend:
Experiment in all cases: log2 ratio of Biotin-Ahx-Ub-VS probe labelling (fragment/DMSO); higher = less target engagement (more negative = stronger competition), active = hit call of the paper (q ≤ 0.05, log2 ratio ≤ -1)
Settings in all cases: compound concentration: 200 uM; treatment time: 3 h
USP19 = biological target: T1, USP19 (UniProt O94966)
T1 sequence (whole entry): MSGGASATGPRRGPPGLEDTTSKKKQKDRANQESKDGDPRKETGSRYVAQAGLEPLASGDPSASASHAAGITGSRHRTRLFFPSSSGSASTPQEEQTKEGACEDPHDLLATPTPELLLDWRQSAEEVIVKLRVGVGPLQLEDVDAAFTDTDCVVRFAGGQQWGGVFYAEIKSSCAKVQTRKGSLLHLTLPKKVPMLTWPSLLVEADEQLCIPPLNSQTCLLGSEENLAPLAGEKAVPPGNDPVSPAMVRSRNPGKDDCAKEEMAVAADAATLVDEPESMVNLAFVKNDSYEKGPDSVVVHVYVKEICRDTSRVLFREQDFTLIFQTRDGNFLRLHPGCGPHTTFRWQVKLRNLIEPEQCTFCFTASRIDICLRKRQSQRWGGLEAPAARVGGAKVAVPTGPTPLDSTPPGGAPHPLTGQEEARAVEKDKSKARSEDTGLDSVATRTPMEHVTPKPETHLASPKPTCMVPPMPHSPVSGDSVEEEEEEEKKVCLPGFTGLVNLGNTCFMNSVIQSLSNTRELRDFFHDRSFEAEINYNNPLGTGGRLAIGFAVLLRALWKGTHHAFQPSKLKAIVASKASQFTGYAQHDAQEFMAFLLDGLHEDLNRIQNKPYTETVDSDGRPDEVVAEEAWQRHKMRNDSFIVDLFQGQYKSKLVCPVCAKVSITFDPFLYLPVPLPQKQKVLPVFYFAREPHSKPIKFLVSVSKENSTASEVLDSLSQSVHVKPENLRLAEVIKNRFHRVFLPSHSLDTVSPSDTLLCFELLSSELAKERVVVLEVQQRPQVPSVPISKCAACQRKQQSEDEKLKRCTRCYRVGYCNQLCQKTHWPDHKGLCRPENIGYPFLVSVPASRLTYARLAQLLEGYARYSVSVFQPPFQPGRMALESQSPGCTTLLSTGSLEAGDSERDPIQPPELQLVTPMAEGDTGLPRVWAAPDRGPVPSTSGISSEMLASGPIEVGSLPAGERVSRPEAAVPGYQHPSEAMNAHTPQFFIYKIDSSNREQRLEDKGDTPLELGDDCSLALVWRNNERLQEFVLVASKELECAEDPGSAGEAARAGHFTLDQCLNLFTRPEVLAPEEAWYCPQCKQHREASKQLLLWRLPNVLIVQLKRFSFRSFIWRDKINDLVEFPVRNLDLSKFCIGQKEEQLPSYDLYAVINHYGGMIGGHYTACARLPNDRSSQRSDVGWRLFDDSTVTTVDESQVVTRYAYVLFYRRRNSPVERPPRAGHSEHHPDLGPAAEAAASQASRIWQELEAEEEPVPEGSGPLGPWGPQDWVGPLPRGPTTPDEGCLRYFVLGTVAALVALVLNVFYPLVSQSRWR
How it was run: (§1)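 Using Biotin-Ahx-Ub-VS at 0.5 µM final for 1 h, DUBs were labelled in HEK293T lysate (495 µg per sample) that had first been treated in triplicate with fragment at 200 µM or vehicle for 3 h. NeutrAvidin enrichment, LysC and trypsin digestion and diaPASEF LC-MS/MS followed. Spectronaut label-free quantities were global-median-normalised. Values are average log2 fragment/vehicle ratios by unpaired t-test, using proteins with ≥2 unique peptides.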

USP22 = biological target: T2, USP22 (UniProt Q9UPT9)
T2 sequence (whole entry): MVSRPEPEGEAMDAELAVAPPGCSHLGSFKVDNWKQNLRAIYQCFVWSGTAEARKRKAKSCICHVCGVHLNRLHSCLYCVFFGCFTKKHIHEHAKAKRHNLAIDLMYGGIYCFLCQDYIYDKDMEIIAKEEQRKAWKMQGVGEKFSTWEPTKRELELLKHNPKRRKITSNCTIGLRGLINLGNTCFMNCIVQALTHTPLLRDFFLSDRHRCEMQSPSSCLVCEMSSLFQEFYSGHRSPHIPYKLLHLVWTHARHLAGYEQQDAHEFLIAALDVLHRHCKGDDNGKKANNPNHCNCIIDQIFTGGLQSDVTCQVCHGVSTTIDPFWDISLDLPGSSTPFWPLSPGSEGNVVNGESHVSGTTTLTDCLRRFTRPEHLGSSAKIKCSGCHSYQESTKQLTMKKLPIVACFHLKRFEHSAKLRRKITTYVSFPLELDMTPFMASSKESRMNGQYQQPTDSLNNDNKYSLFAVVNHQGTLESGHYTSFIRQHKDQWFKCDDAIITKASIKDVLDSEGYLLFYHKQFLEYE
How it was run: as §1

USP24 = USP24 (UniProt Q9UPU5)
How it was run: as §1

USP25 = biological target: T3, USP25 (UniProt Q9UHP3)
T3 sequence (whole entry): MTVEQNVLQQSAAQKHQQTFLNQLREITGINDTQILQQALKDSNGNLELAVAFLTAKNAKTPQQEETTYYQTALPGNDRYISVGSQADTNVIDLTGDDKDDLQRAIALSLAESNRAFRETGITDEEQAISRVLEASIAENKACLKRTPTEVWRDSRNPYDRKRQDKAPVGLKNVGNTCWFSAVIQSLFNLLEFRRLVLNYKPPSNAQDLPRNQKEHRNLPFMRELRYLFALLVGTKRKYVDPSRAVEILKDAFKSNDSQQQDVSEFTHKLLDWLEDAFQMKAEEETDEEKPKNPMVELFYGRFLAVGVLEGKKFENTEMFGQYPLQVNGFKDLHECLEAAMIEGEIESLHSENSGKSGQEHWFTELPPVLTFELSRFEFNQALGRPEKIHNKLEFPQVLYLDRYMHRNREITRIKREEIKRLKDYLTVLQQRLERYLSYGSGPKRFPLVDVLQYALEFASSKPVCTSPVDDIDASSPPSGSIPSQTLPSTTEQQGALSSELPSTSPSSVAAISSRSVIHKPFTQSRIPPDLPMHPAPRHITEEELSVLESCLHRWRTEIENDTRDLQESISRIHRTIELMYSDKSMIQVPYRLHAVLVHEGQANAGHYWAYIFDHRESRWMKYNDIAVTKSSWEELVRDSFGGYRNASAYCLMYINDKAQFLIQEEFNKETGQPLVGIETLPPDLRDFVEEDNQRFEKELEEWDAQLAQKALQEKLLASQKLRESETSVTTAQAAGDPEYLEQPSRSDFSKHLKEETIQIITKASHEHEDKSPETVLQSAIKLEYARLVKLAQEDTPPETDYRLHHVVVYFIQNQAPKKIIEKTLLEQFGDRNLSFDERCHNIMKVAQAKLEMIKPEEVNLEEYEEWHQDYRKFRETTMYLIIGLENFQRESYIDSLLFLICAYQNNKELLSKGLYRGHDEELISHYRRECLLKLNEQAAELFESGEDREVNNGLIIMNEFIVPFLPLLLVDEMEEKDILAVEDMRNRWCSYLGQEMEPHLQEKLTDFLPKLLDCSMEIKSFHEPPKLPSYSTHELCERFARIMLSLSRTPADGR
How it was run: as §1

USP28 = biological target: T4, USP28 (UniProt Q96RU2)
T4 sequence (whole entry): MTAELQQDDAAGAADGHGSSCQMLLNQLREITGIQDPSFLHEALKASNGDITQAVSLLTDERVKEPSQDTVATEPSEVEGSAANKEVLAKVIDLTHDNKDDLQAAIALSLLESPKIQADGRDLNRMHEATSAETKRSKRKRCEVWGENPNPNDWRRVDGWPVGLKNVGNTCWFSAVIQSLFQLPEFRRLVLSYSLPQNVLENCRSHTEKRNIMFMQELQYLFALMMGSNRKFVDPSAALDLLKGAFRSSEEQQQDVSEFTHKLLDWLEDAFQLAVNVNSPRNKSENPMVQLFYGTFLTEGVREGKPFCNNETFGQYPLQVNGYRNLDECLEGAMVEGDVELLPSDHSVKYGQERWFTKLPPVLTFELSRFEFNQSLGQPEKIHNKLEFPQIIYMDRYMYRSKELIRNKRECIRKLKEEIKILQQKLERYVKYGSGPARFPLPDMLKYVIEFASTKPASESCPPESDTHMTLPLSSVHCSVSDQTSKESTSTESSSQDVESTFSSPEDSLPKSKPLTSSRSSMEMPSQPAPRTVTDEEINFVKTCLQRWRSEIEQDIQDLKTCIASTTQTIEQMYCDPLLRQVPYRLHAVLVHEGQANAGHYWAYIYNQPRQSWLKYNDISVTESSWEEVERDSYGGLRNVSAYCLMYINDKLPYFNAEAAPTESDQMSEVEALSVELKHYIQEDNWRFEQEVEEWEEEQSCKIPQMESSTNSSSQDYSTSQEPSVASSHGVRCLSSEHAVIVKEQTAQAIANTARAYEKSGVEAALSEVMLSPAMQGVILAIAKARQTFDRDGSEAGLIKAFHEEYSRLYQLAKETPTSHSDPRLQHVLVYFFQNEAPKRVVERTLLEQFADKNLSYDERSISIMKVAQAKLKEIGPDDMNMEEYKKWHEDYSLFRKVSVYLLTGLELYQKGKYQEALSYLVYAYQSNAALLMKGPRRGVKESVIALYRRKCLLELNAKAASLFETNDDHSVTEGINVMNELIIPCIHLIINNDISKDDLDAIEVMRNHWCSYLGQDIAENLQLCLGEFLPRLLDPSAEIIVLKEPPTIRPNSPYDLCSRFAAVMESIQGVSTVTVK
How it was run: as §1

Measured: log2 ratio of Biotin-Ahx-Ub-VS probe labelling

USP24, sequence (Q9UPU5 whole entry): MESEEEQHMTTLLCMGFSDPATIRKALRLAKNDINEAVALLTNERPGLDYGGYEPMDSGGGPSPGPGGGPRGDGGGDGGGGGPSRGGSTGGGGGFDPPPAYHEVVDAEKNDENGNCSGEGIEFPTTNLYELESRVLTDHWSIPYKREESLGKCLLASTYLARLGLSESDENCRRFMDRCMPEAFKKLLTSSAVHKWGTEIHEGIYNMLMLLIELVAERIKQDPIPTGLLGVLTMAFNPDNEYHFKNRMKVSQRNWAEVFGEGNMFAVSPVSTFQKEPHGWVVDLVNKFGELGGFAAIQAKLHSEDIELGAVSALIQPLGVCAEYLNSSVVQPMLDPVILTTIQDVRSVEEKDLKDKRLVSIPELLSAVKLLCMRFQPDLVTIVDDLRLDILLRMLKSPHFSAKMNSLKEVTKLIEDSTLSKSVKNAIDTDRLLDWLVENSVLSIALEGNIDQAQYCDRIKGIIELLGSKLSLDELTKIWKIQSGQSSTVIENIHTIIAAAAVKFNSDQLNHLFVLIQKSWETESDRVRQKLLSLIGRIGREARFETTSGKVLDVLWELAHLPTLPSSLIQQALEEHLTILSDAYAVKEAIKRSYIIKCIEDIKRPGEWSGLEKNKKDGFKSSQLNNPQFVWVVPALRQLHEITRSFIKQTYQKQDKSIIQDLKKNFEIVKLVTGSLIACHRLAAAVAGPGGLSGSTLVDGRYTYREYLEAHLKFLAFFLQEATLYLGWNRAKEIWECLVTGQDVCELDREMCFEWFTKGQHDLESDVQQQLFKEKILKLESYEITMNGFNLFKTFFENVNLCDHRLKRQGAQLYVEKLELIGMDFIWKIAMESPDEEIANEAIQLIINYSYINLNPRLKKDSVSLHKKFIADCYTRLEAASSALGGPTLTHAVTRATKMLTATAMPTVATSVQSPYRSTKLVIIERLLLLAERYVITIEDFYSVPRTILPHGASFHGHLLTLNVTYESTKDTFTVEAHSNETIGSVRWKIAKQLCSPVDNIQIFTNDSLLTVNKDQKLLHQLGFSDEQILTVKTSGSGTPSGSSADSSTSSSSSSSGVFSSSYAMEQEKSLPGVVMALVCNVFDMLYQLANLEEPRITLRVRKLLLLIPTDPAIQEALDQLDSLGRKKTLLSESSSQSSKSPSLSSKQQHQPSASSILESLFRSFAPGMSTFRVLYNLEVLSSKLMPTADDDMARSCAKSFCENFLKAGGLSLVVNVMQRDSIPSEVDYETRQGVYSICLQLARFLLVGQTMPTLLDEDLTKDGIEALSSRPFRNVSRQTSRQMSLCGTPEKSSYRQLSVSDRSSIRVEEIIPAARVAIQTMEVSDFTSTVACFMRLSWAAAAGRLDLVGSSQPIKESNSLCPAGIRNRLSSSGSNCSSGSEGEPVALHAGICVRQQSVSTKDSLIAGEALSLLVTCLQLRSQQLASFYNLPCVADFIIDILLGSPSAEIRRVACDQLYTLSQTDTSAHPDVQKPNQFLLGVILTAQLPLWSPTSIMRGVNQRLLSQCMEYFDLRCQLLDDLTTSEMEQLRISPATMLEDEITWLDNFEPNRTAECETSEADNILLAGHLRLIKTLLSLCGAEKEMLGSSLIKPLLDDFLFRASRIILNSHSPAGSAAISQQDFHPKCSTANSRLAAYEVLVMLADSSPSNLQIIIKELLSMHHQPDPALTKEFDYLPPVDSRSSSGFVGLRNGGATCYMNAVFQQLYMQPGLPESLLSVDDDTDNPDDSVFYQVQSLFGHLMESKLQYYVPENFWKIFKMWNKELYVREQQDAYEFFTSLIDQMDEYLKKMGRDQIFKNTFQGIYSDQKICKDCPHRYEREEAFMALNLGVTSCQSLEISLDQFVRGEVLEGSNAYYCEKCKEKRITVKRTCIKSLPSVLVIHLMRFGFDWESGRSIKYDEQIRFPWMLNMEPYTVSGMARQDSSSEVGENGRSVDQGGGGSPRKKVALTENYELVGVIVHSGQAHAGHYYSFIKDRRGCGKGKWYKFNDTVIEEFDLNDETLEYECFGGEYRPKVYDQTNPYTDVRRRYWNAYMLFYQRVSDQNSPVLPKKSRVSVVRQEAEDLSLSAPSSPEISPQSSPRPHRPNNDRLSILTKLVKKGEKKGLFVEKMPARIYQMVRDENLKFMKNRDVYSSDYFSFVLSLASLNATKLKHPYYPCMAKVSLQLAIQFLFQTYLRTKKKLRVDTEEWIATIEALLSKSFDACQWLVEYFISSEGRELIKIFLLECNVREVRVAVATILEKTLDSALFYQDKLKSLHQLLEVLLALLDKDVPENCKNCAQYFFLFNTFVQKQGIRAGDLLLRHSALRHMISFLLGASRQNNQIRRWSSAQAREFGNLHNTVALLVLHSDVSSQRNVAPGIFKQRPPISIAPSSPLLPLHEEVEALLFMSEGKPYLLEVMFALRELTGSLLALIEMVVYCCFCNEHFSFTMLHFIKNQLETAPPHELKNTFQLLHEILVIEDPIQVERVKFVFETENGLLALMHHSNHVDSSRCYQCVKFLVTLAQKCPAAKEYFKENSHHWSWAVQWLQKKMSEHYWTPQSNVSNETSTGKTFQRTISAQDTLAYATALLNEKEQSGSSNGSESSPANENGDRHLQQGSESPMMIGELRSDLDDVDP

O=C(CCl)N1CCC(C(O)c2ccc(F)cc2)CC1 (stereo not given)
inactive: USP19 0.0656 | USP22 0.13 | USP24 -0.164 | USP25 0.058 | USP28 -0.0428

Source: the supplement of paper PMC11732987, “Enantioselective OTUD7B fragment discovery through chemoproteomics screening and high-throughput optimisation” (Communications Chemistry, 2025)
